What all share (test): NCI-60 one-dose screen, 48 h (100 = growth as untreated, 0 = no growth, -100 = all killed)
One experiment has as its system SK-MEL-2 melanoma. As to conditions: 10 µM.
The test system of a further experiment is SN12C renal. The conditions noted are these: 10 µM.
A further experiment deals with UO-31 renal. The conditions noted are these: 10 µM.
The subject of the next experiment is TK-10 renal. The conditions noted are these: 10 µM unless noted.
For the next experiment, the system named is ACHN renal. As to conditions: 10 µM.
The next experiment has as its system CCRF-CEM leukemia. As to conditions: 10 µM.
The next experiment relates to MOLT-4 leukemia. As to conditions: 10 µM.
A further experiment has as its system SR leukemia. As to conditions: 10 µM.
A further experiment concerns RPMI-8226 leukemia. The conditions noted are these: 10 µM.
A further experiment has as its system OVCAR-8 ovarian. The conditions noted are these: 10 µM.
Another experiment concerns OVCAR-5 ovarian. The conditions noted are these: 10 µM.
The next experiment deals with OVCAR-4 ovarian. As to conditions: 10 µM.
In another experiment the test system is IGROV1 ovarian. As to conditions: 10 µM.
A further experiment deals with OVCAR-3 ovarian. The conditions noted are these: 10 µM.
The subject of the next experiment is HS 578T breast. As to conditions: 10 µM.
Another experiment concerns NCI/ADR-RES ovarian. As to conditions: 10 µM.
The next experiment relates to CAKI-1 renal. As to conditions: 10 µM.
The test system of the next experiment is A498 renal. As to conditions: 10 µM.
A further experiment deals with SK-OV-3 ovarian. As to conditions: 10 µM.

The panel holds about 83,000 compounds, 20% with a hit somewhere; the sample as a whole holds those more often.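 The test compound was applied at a single concentration to cells in 96-well plates for 48 hours, and percent growth was recorded.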 A number with no mark means an inactive call. Calls of active or inactive are those of the source. Rule for the calls: active = growth percent below 10; inactive = the rest.

For the compound `CC(=Nc1ccccc1)C1=C(O)C(Cc2cccc(F)c2)NC1=O` (centres undefined), the growth in the experiment with SK-MEL-2 melanoma is 13.1%; with SN12C renal, 29.7%; in the experiment with UO-31 renal, 35.9%; in the experiment with TK-10 renal, 44.4%; with ACHN renal, 26.4%; in the experiment on CCRF-CEM leukemia, 6.2% (active). For the same compound, the growth in the experiment on MOLT-4 leukemia is -12.4% (active); with SR leukemia it was 0.385% (active); in the experiment with RPMI-8226 leukemia it was 9.85% (active); in the experiment on OVCAR-8 ovarian it was 1.8% (active); with OVCAR-5 ovarian, 25.6%; with OVCAR-4 ovarian, 36.4%. The growth in the experiment with IGROV1 ovarian is 13.8%; in the experiment with OVCAR-3 ovarian, -36.1% (active); in the experiment on HS 578T breast, 45.6%; in the experiment on NCI/ADR-RES ovarian, 7.11% (active).

Turning to `O=C(NCc1ccco1)Nc1c(Cl)cc(Cl)cc1Cl`, the growth in the experiment with SK-MEL-2 melanoma is 75.5%; in the experiment on SN12C renal, 96.9%; in the experiment on UO-31 renal it was 84%; with TK-10 renal, 105%; in the experiment with ACHN renal, 97.2%; in the experiment with CAKI-1 renal, 89.1%. The growth with A498 renal was 99.5%; in the experiment on MOLT-4 leukemia, 108%; in the experiment on RPMI-8226 leukemia, 100%; in the experiment on OVCAR-8 ovarian, 101%; in the experiment on OVCAR-5 ovarian, 97.7%; in the experiment with OVCAR-4 ovarian, 88.4%. Besides, the growth was 103% with SK-OV-3 ovarian; 105% in the experiment on IGROV1 ovarian; 112% with OVCAR-3 ovarian; 109% with HS 578T breast; 101% in the experiment on NCI/ADR-RES ovarian.

On to `O=C(O)COCC(=O)O`, for which the growth in the experiment on SK-MEL-2 melanoma is 107%; in the experiment on SN12C renal, 102%; in the experiment on UO-31 renal it was 91.4%; in the experiment with TK-10 renal, 124%; with ACHN renal it was 103%; in the experiment on CAKI-1 renal, 97.5%. The growth in the experiment on A498 renal was 110%; in the experiment with CCRF-CEM leukemia, 101%; with MOLT-4 leukemia, 99.1%; with SR leukemia it was 95.3%; in the experiment with OVCAR-8 ovarian, 98.2%; in the experiment on OVCAR-5 ovarian it was 107%. Besides, the growth in the experiment with SK-OV-3 ovarian is 111%; in the experiment with IGROV1 ovarian, 105%; with OVCAR-3 ovarian it was 103%; in the experiment with HS 578T breast, 117%; with NCI/ADR-RES ovarian, 106%.

Regarding `CCCC(C)OCC(=O)O` (centres undefined), the growth was 104% in the experiment with SK-MEL-2 melanoma; 103% in the experiment on SN12C renal; 86.6% with UO-31 renal; 119% in the experiment on TK-10 renal; 102% in the experiment with ACHN renal; 97.5% with CAKI-1 renal. Further, the growth was 103% with A498 renal; 101% in the experiment on CCRF-CEM leukemia; 95% in the experiment with MOLT-4 leukemia; 94.5% in the experiment on SR leukemia; 97.2% with OVCAR-8 ovarian; 108% in the experiment with OVCAR-5 ovarian. Also, the growth in the experiment on OVCAR-4 ovarian was 84.8%; in the experiment with SK-OV-3 ovarian, 113%; in the experiment with IGROV1 ovarian, 105%; in the experiment on OVCAR-3 ovarian, 108%; in the experiment on HS 578T breast, 117%; with NCI/ADR-RES ovarian, 107%.

For `COC(=O)c1ccc(NC(=O)CCl)cc1`, the growth in the experiment with SK-MEL-2 melanoma was 66%; in the experiment on SN12C renal, 76.6%; in the experiment with UO-31 renal, 107%; in the experiment with TK-10 renal, 88%; in the experiment on ACHN renal, 85.7%; in the experiment on CAKI-1 renal it was 83.9%. Besides, the growth in the experiment on A498 renal is 97.4%; with MOLT-4 leukemia, 72.7%; with SR leukemia, 38.7%; in the experiment on OVCAR-8 ovarian, 85.5%; with OVCAR-5 ovarian, 96.4%; in the experiment with OVCAR-4 ovarian it was 95.4%. Besides, the growth is 96.7% in the experiment on SK-OV-3 ovarian; 50.6% with IGROV1 ovarian; 82.4% in the experiment with OVCAR-3 ovarian; 74.9% in the experiment on HS 578T breast; 97.1% in the experiment with NCI/ADR-RES ovarian.

Regarding `O=C(Nc1ccccc1C(=O)NCC1CC1)c1cccs1`, the growth is 113% in the experiment with SK-MEL-2 melanoma; 100% in the experiment on SN12C renal; 89.4% in the experiment on UO-31 renal; 114% in the experiment with TK-10 renal; 103% in the experiment with ACHN renal; 82.7% in the experiment on CAKI-1 renal. Moreover, the growth in the experiment with A498 renal was 106%; in the experiment with MOLT-4 leukemia, 111%; in the experiment on RPMI-8226 leukemia it was 97.4%; with OVCAR-8 ovarian, 99.4%; in the experiment on OVCAR-5 ovarian, 99.9%; in the experiment on OVCAR-4 ovarian, 98.7%. For the same compound, the growth with SK-OV-3 ovarian is 110%; in the experiment on IGROV1 ovarian, 118%; in the experiment with OVCAR-3 ovarian, 117%; in the experiment on HS 578T breast it was 114%; in the experiment on NCI/ADR-RES ovarian, 101%.

As for `COc1cc(CCN=Cc2ccccc2O)c([N+](=O)[O-])cc1OC`, the growth is 102% in the experiment with SK-MEL-2 melanoma; 103% with SN12C renal; 79.3% in the experiment on UO-31 renal; 96.9% in the experiment on TK-10 renal; 96.7% in the experiment on ACHN renal; 86.6% in the experiment on CAKI-1 renal. Further, the growth was 119% in the experiment with A498 renal; 96.1% with MOLT-4 leukemia; 105% in the experiment on RPMI-8226 leukemia; 107% in the experiment on OVCAR-8 ovarian; 101% with OVCAR-5 ovarian; 120% in the experiment with OVCAR-4 ovarian. The growth was 108% in the experiment with SK-OV-3 ovarian; 96.5% with IGROV1 ovarian; 101% with OVCAR-3 ovarian; 114% with HS 578T breast; 103% in the experiment with NCI/ADR-RES ovarian.

Values taken from PubChem BioAssay (NCI).
